# Screening data as filed in PubChem BioAssay.
# The list is not random: actives were taken first. Their share in the collection is about 2.2%.
# FUS suppressor – suppressors of FUS proteinopathy in yeast; hit rate 0.24% among 390,000; Potency, µM (series often up to 76.6 µM), most hits filed as activators; S. cerevisiae FUS-expressing, growth rescue, OD600, 24 h; note: nearly all actives have a fitted effect of over 55% in size
#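 S. cerevisiae expressing FUS from galactose induction served as the toxicity model. Growth after 24hr at 30C, read as absorbance at 600 nm, indicates suppression of toxicity; compounds dosed at several concentrations.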
# TDP43 rescue – inhibitors of TDP-43 toxicity in yeast | Potency, µM (top dose mostly 46.1 µM), most hits filed as activators | TDP-43 expressing yeast growth rescue, BacTiter-Glo, 24 h | hit rate 1.8% among 410,000 | AID 652104; note: nearly all actives have a fitted effect of over 50% in size
#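 Growth rescue of TDP-43-toxic yeast measured as ATP luminescence (BacTiter-Glo). Cells grown to mid-log in raffinose, induced in galactose at OD600=0.02, exposed to compound 24 hr at 30 deg C.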
# Mito fusion yeast – mitochondrial division inhibition or fusion activation. hit rate 0.23% among 320,000. Potency, µM (series often up to 46.1 µM), hits mostly activators. S. cerevisiae fusion-defective mutant growth rescue, CellTiterGlo 48 h; note: nearly all actives have a fitted effect of over 45% in size
#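 Yeast fusion mutant, YPEG (non-fermentable carbon), compound, 48 h at 37C non-permissive; CellTiterGlo added, 10 min RT, luminescence read. Rescued growth = division inhibition.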
# Abeta yeast res – restores growth of yeast expressing A-beta42 peptide. yeast expressing A-beta42, growth rescue, OD600, 48 h; response scale: 0% DMSO, 100% iron-clioquinol control. Potency, µM (titrated, usually from 46.1 µM), usual class: activators. AID 1347071. hit rate 0.063% among 410,000; note: nearly all actives have a fitted effect of over 55% in size
#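 Yeast A-beta toxicity model in growth medium with pinned compounds, 48 h at 30 C; growth read as absorbance at 600 nm. Normalized to FeCl3/clioquinol equimolar mix (positive) and DMSO (negative).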
# aSyn rescue – rescues yeast growth from alpha-synuclein toxicity; hit rate 0.14% among 370,000; AID 652106; Yeast expressing alpha-synuclein, growth rescue, BacTiter-Glo, 24 h; Potency, µM (top dose mostly 46.1 µM), hits mostly activators; note: nearly all actives have a fitted effect of over 65% in size
#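 Galactose-induced alpha-syn yeast (OD600=0.02, raffinose-pregrown) + pinned cpd, 24 hr, 30 deg C; growth by BacTiter-Glo luminescence. Growth restoration scores as activation.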
# A number is an active result; 0 = inactive; ? = inconclusive; - = no result given; [ ] = dose if it differs, or a comment. Calls come from the whole dose curve; as a rule, active = well fitted curve in the direction sought with a large enough effect; inconclusive = small, poorly fitted or top-dose-only effect, or another doubt; inactive = no such curve, though single readings can be large; an effect the other way counts as inactive or inconclusive.
SMILES,FUS suppressor,TDP43 rescue,Mito fusion yeast,Abeta yeast res,aSyn rescue
O=C1c2sc3nc4ccccc4n3c2C(=O)N1c1ccccc1Cl,0,11µM,0,0,0
Oc1c(-c2cc(-c3ccco3)[nH]n2)ccc2ccccc12,0,10µM,?,0,0
O=C(NCCc1csc(-c2ccc(F)cc2)n1)c1c(F)cccc1Cl,0,13µM,-,0,-
CCn1cc(C(=O)N[C@@H](CCSC)C(=O)NCCCOC)c(=O)c2cc3c(cc21)OCO3,0,0,0,0,0
CC(=O)Oc1ccc(-c2csc(Nc3ccccn3)n2)cc1,0,12.6µM,-,0,0
CO[C@H]1C=CO[C@@]2(C)Oc3c(C)c(O)c4c(O)c(c(C=NN5CCN(C)CC5)c(O)c4c3C2=O)NC(=O)C(C)=CC=C[C@H](C)[C@H](O)[C@@H](C)[C@@H](O)[C@@H](C)[C@H](OC(C)=O)[C@@H]1C,18µM,0,0,0,0
COc1ccc(-c2nc(CSCC(=O)N3CCN(c4cccc(C)c4C)CC3)c(C)o2)cc1OC,25µM,?,-,0,-
COc1ccccc1CNC(=O)NNC(=O)CCn1nc(C)c([N+](=O)[O-])c1C,0,-,-,-,-
CC(=O)Nc1cccc(C(=O)OCc2ccccc2)c1,0,13µM,0,0,0
COc1ccc(-c2noc(C3CCCN(C(=O)NC4CCC(C)CC4)C3)n2)cc1 (stereo not drawn),0,-,-,-,-
Cc1ccc(C2=NS(=O)(=O)N(C)C(C(=O)Nc3ccc(F)cc3F)=C2)cc1,0,0,0,0,0
CC(=O)N1N=C(c2ccc(Br)cc2)CC1c1ccc(Br)cc1 (stereo not drawn),0,0,-,0,0
CC[C@H]1C=C[C@@H](C(=O)NS(=O)(=O)c2ccc(C)cc2)N(C(C)=O)C1,0,-,-,-,-
COc1cccc(-c2cnc3c(NC=O)cc(-c4ccc(N(C)C)cc4)cn23)c1,?,20µM,-,0,0
S=C(Nc1cccc(Cl)c1)OCCN1CCCC12CCC(c1ccccc1)CC2 (stereo not drawn),0,-,-,-,-
CC(C)N(C(=O)[C@H]1C[C@H](CC(=O)NCC23CC4CC(CC(C4)C2)C3)C(=O)N2CCc3c([nH]c4cc(-c5ccco5)ccc34)[C@]12C)C(C)C,0,0,-,0,0
Nc1ccccc1SCc1ccccc1,0,0,0,0,0
CCN1CCN(C(=S)c2ccc(SC)cc2)CC1,0,0,0,0,0
Cc1cc(Nc2ccccc2C(=O)O)n(-c2cccc(Cl)c2)n1,0,0,0,0,0
COc1ccc(F)cc1-c1cc(C(C)=O)c2n(c1=O)CCC2,0,-,-,-,-
Cc1cccc(OCCCSc2nc3ccccc3[nH]2)c1,0,20µM,0,0,0
CC(C)[C@H]1COCCS(=O)(=O)N1Cc1cccc(Cl)c1,0,35µM,0,0,0
O=C(c1cccc([N+](=O)[O-])c1)N1CCN(c2cccc(Cl)c2)CC1,-,0,0,0,0
Nc1[nH]c(=S)nc2nnsc12,-,-,-,-,0
COc1ccc(NC(=O)NCCCN2CCCC2=O)c(OC)c1,0,0.001µM,0,0,-
SMILES,FUS suppressor,TDP43 rescue,Mito fusion yeast,Abeta yeast res,aSyn rescue
Cc1ccc(-c2cc3nccc(-c4cc([N+](=O)[O-])ccc4O)n3n2)cc1,0,0,-,0,-
CCc1ccc(S(=O)(=O)NCCc2csc3nc(-c4ccccc4)nn23)s1,0,22.4µM,-,0,-
CNC(=O)COC(=O)c1cc(SC)ccc1Cl,0,?,0,0,0
COc1c([N+](=O)[O-])cc(C(=O)NNC(=O)c2ccc(C)cc2)cc1[N+](=O)[O-],0,0,0,0,0
CC(=O)O[C@@]12CO[C@@H]1C[C@H](O)[C@@]1(C)C(=O)[C@H](O)C3=C(C)[C@@H](OC(=O)[C@H](O)[C@@H](NC(=O)OC(C)(C)C)c4ccccc4)C[C@@](O)([C@@H](OC(=O)c4ccccc4)[C@H]21)C3(C)C,-,-,-,-,0
CC(=O)Nc1cccc(-c2csc(Nc3cc(C)ccn3)n2)c1,0,0,0,0,0
CCC(=O)Nc1ccc(SC#N)cc1C,0,11µM,0,0,0
Cc1ccc(C(C)C)c(OCc2ccc(C(=O)N/N=C/c3cccc(O)c3O)cc2)c1,0,12.6µM,0,?,12.6µM
CCCc1nc(SCC(=O)c2ccccc2)c2c(=O)n(C)c(=O)n(C)c2n1,0,14.1µM,0,0,?
C=CCn1c(SCC(=O)N2CCc3ccccc3C2)nc2sc(C)c(C)c2c1=O,0,0,12.6µM,0,0
Cc1ccc(C)n1-c1sccc1C(=O)O,12.6µM,0,0,0,0
COc1ccc2ccccc2c1/C=N/Nc1ccc(Cl)c(C(=O)O)c1,0,0,0,0,0
O=S(Cc1ccccc1)Cc1ccccc1,0,0,-,0,0
O=C1c2ccccc2N2C(=O)c3ccccc3[C@H]2N1c1ccccc1,0,20µM,0,0[9.22 µM],0
N#Cc1c2ccccc2nc2ccccc12,0,11µM,0,0,?
Clc1ccc(-c2cc3ccccc3nc2N2CCOCC2)cc1,0,17.8µM,0,0,0
CCOC(=O)C1=C(C)Nc2nc(=S)[nH]n2C1c1ccc(Cl)cc1 (stereo not drawn),0,22µM,0,0,?
O=C(CN1CCN(C(=O)c2c(F)cccc2F)CC1)Nc1ccccc1C(F)(F)F,0,16µM,0,0,0
Cc1cccc(N2CCN(S(=O)(=O)c3cccc4nonc34)CC2)c1C,-,28µM,0,0,0
N#Cc1c(-c2ccccc2)cc(C2CC2)nc1N,0,12.6µM,?,0,0
Cc1ccc(-c2ccc(=O)n(Cc3cccc(Br)c3)n2)cc1,?,0,0,0,22µM
COc1ccc(OCc2nc3ccccc3n2C(C)c2ccccc2)cc1 (stereo not drawn),0,13µM,-,?,-
CCn1c(SCC(=O)Nc2cccc3ccccc23)nnc1-c1cccs1,0,-,-,-,-
COc1cc(C(=O)N2CCN(c3ccccc3Cl)CC2)ccc1OCC(=O)N1CCOCC1,0,0,0,0,0
COc1ccc2c(c1)CCc1cc(C(=O)O)sc1-2,0,?,0,0,0
SMILES,FUS suppressor,TDP43 rescue,Mito fusion yeast,Abeta yeast res,aSyn rescue
CSc1ccc(Cl)c(C(=O)OCC(=O)NCC(C)C)c1,0,14µM,0,0,0
COc1cccc(CNc2ccc([N+](=O)[O-])cc2C)c1,0,16µM,0,0,0
COc1ccc(OC)c(CNC(=O)c2nn(C)c3c2CSc2ccccc2-3)c1,0,0,-,0,-
CCSc1ncc(Cl)c(C(=O)Nc2sc3c(c2C(=O)OC)CCCC3)n1,-,-,-,-,0
CCC(=O)OCCCN1C(=O)CCC12CCC(C)CC2 (stereo not drawn),0,-,-,-,-
O=C(Nc1ccc(F)c(Cl)c1)C1CCCN(c2cnccn2)C1 (stereo not drawn),0,?,0,0,?
CC12CCC(O)CC1=CCC1C2CCC2(C)C3=NN=CC3CC12 (stereo not drawn),0,16µM,-,0,?
CCCOc1ccc(CNC(=O)C2CCN(c3nnc(N4CCCC4=O)s3)CC2)cc1,0,0,0,0,0
